KB-3-1 cytotox – qHTS assay for MDR1-selective chemotherapeutics: Primary screen using the parental adenocarcinoma cell KB-3-1 | KB-3-1 viability, CellTiter-Glo ATP luminescence, 72 h | Potency, µM (highest dose often 46.1 µM), hits mostly cytotoxic | 400,000 compounds, 1.4% hits; note: % is set by controls: 0 for no effect and ±100 for the full control effect; nearly all actives have a fitted effect of over 60% in size
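KB-3-1 cells, DMEM (no phenol red) + 10% FBS; compound by pin transfer, 72 h, 37 °C. Readout: CellTiter-Glo luminescence after 10 min. Data normalized, curve-fitted.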
HT1080-NT tox – qHTS for induction of synthetic lethality in tumor cells producing 2HG: qHTS for the HT-1080-NT fibrosarcoma cell line; AID 686970, 2013; 360,000 compounds, 1.6% hits; HT-1080-NT fibrosarcoma viability, CellTiter-Glo ATP luminescence, 48 h; Potency, µM (doses to about 46.1 µM), for inactives: top-dose activity, negative = less viability, hits mostly cytotoxic;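 note: NT is the 2HG producing partner of a matched IDH1 knockdown line; 0% = DMSO-treated cells and -100% = media-only wells without cells; nearly all actives have a fitted effect of over 55% in size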
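Read-out is CellTiter-Glo luminescence after 10 minutes at room temperature, following 48 hours' compound treatment of HT-1080-NT cells (750 cells/well, RPMI, 5% FBS, 37 degrees C).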
HT1080 IDH1KD tx – qHTS for induction of synthetic lethality in tumor cells producing 2HG: qHTS for the HT-1080-IDH1KD cell line; HT-1080 IDH1 knockdown viability, ATP luminescence, 48 h; 360,000 compounds, 2% hits; AID 686971, 2013; Potency, µM (top dose mostly 46.1 µM), for inactives: top-dose activity, negative = toxicity, usual class: cytotoxic;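 note: 0% = DMSO wells and -100% = cell-free medium wells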
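Viability of IDH1-knockdown HT-1080 fibrosarcoma cells was assessed by CellTiter-Glo after 48 h at 37 °C with titrated compound; concentration-effect curves were classified by fit quality and response size.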
ATXN2 expr inh – Primary qHTS for Inhibitors of ATXN expression | HEK-293 ATXN2-luciferase reporter, luminescence, 24 h | 360,000 compounds, 0.72% hits | Potency, µM (doses to about 57 µM), inactives show top-dose activity change, negative = inhibition, most hits filed as inhibitors; note: % is set by controls: 0 for no effect and ±100 for the full control effect; nearly all actives have a fitted effect of over 55% in size
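qHTS (up to 57 uM final) was run with 24 h compound exposure of reporter cells at 37 °C. Each well was multiplexed: SteadyGlo luminescence measured ATXN2-luciferase expression after a fluorogenic Gly-Phe-AFC viability readout (25 uM final).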
KB-V1 cytotox – qHTS assay for MDR1-selective chemotherapeutics: Primary screen using the drug-selected MDR subline cells KB-V1; Potency, µM (titrated, usually from 46.1 µM), actives largely listed as cytotoxic; 400,000 compounds, 3.4% hits; KB-V1 MDR cells viability, CellTiter-Glo, 72 h; note: % is set by controls: 0 for no effect and ±100 for the full control effect; nearly all actives have a fitted effect of over 60% in size
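Cells of the MDR subline KB-V1 are plated, dosed with compound at multiple concentrations, and incubated 72 h at 37 degrees C; CellTiter-Glo is then added and luminescence read after 10 min.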
S2 tox – Viability Counterscreen for Primary qHTS for Inhibitors of ATXN expression | Potency, µM (series often up to 56.7 µM), actives largely listed as cytotoxic | 400,000 compounds, 0.49% hits | S2 cells (HEK-293 line with an ATXN2-luciferase reporter) viability, CellTiter-Fluor protease fluorescence, 24 h | AID 651635, 2014; note: nearly all actives have a fitted effect of over 40% in size
The depositor's hits bear a star; i = inactive; u = inconclusive; x = not tested or not shown; ! = not confirmed by another sample. Compounds with a hit are over-represented: about 6.2% of the library has one in this group of screens. Calls come from the whole dose curve; as a rule, active = well fitted curve in the direction sought with a large enough effect; inconclusive = small, poorly fitted or top-dose-only effect, or another doubt; inactive = no such curve, though single readings can be large; an effect the other way counts as inactive or inconclusive. Potency is the fitted concentration of half-maximal effect.

SMILES	KB-3-1 cytotox	HT1080-NT tox	HT1080 IDH1KD tx	ATXN2 expr inh	KB-V1 cytotox	S2 tox
NC(N)=Nc1nc(CSCCC(N)=NS(N)(=O)=O)cs1	x	x	x	8.0%	x	x
c1ccc(-c2onc(-c3ccco3)c2-c2ccc3[nH]ccc3c2)cc1	u	-17.1%	-14.5%	-10.6%	23.1µM*!	i
CN(CCC#N)c1ccc(/C=C(\C#N)c2ccccn2)cc1	u	-2.2%	-5.9%	-25.0%	5.17µM*	i
COc1ccc(N2C(=O)CC(Sc3ncn[nH]3)C2=O)c(OC)c1 (centres undefined)	i	u	10µM*	22.4µM*	i	x
Cc1ccn2c(Nc3ccc4c(c3)OCO4)c(-c3ccco3)nc2c1	i	x	x	33.1%	i	u
Cc1ccc(S(=O)(=O)N2CCC(C(=O)NC3CCCC3)CC2)cc1Cl	i	-3.0%	-0.2%	-24.9%	i	i
c1ccc(COc2ccccc2CNC23CC4CC(CC(C4)C2)C3)cc1	u	13µM*	16.4µM*	15.8µM*	u	x
O=C(/C=C/c1ccc(F)cc1)c1cc(Br)ccc1O	i	-4.0%	-0.7%	18.0%	i	i
CCCCn1c(=N)n(CC(O)COc2ccccc2)c2ccccc21 (centres undefined)	u	u	u	-18.4%	20.6µM*	i
CCOc1ccc(S(=O)(=O)N2CCN(c3nc(-c4ccccc4)nc4ccccc34)CC2)cc1OCC	i	x	x	x	i	x
CCOC(=O)c1ccccc1Nc1cn(C(C)=O)c2ccccc12	5.8µM*	u	u	-6.0%	i	i
O=C1OCC2=C1C(c1ccc(F)cc1)c1cc3c(cc1N2)OCO3 (centres undefined)	0.0366µM*	0.184µM*	0.116µM*	u	0.146µM*	u
Nc1ncnc2c1ncn2C1OC(COP(=O)(O)O)C(O)C1O (centres undefined)	i	7.31µM*	u	53.4%	i	i
COc1cc(NC(=O)c2cc(C)on2)cc(C(=O)Nc2cccc(C(F)(F)F)c2)c1	u	u	u	u	i	u
CN(C)N=Nc1nc[nH]c1C(N)=O	i	u	-29.6%	u	u	i
O=CN(Cc1ccccc1)c1cc([N+](=O)[O-])ccc1OCc1ccccc1	i	3.1%	9.9%	12.1%	5.8µM*	u
COc1ccc(OC)c(/C=C/c2sc3ccccc3[n+]2C)c1	u	x	x	x	i	x
CCN(Cc1ccccc1)c1ccc(/C=N/NC(=O)c2cccc(S(=O)(=O)N3CCOCC3)c2)cc1	u	u	20.6µM*	-30.7%	u	i
CCCOc1ccc(/C(O)=C2\C(=O)C(=O)N(c3ccccn3)C2c2ccccc2F)cc1C (centres undefined)	i	u	u	19.1%	18.4µM*	i
O=C(OCc1ccccc1Cl)c1ccc(-c2nnn(Cc3ccccc3Cl)n2)cc1	i	x	x	7.8%	i	i
CN(C)CC(C(=O)c1ccccc1)c1ccccc1 (centres undefined)	u	-2.9%	13µM*	22.4µM*	u	x
Cc1noc(C)c1COc1ccccc1C(=O)Nc1cccc(S(=O)(=O)N(C)C)c1	i	8.2%	10.0%	5.3%	14.6µM*	i
CSc1nccc(-c2cc(Cl)c3c(c2)CC(CNC(=O)c2nonc2C)O3)n1 (centres undefined)	x	x	x	x	x	i

Bioassay records (PubChem)
